HP1b binding inh – inhibitors of HP1-beta chromodomain binding to methylated histone tails; Potency, µM (doses to about 114 µM), for the others: at the highest dose activity change, negative = inhibition, actives largely listed as inhibitors; 390,000 compounds, 0.56% hits; P83916; AlphaScreen HP1-beta / biotin-H3K9me3 peptide binding; note: nearly all actives have a fitted effect of over 70% in size
Target sequence (P83916 whole entry, looked up): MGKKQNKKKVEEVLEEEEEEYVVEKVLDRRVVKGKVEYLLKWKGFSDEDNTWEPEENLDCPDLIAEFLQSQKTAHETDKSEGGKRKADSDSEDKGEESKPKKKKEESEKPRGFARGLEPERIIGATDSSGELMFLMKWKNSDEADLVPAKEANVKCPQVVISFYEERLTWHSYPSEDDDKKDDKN
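AlphaScreen: HP1-beta (50 nM) preformed 30 min with biotin-H3(1-18)K9me3 peptide (50 nM) in PBS pH 7.4, 0.01% Tween-20. Compound added for 30 min at RT, then streptavidin donor/nickel chelate acceptor beads (10 ug/mL) for 30 min.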
G9a block – inhibitors of human histone lysine methyltransferase G9a; Q96KQ7; G9a H3K9 monomethylation, AlphaScreen, 2 h; Potency, µM (titrated, usually from 102 µM), without a hit: top-dose activity, negative = inhibition, actives largely listed as inhibitors; 350,000 compounds, 8.8% hits; AID 504332; note: % is set by controls: 0 for no effect and ±100 for the full control effect; nearly all actives have a fitted effect of over 75% in size
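Methyltransferase reactions run at room temperature for 2 h (20 nM enzyme, 500 nM biotin-H3K9 peptide, 20 uM SAM) after a 15 min compound preincubation; product detected by AlphaScreen beads and anti-H3K9me1 antibody.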
JMJD2A Tudor inh – inhibitors of human JMJD2A Tudor domain. AlphaScreen JMJD2A-Tudor / H3K4me3 peptide binding. AID 504339. Potency, µM (top dose mostly 114 µM), for the others: at the highest dose activity change, negative = inhibition, most hits filed as inhibitors. 390,000 compounds, 4.4% hits. O75164; note: % is set by controls: 0 for no effect and ±100 for the full control effect; nearly all actives have a fitted effect of over 50% in size
Sfp inh – inhibitors of Bacillus subtilis Sfp phosphopantetheinyl transferase; 310,000 compounds, 3.5% hits; Q9F4F7; Potency, µM, inactives show largest response in the series, negative = inhibition, most hits filed as inhibitors; AID 1490; Biochemical Sfp PPTase activity, qHTS;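 note: the enzyme is Sfp with the accession as filed and its product quenches rhodamine fluorescence; 0% = enzyme reaction without inhibitor and -100% = no enzyme wells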
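With Hepes-Na pH 7.6 buffer containing 10 mM MgCl2, Sfp (15 nM) modified BHQ-2-YbbR (12.5 uM) using rhodamine-CoA (5 uM). Two reads 30 minutes apart at 525/598 nm yielded each well's rate.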
TDP1 inh – inhibitors of human tyrosyl-DNA phosphodiesterase TDP1; recombinant TDP1, AlphaScreen DNA substrate cleavage; Potency, µM (doses to about 130 µM), for inactives: at the highest dose activity change, negative = inhibition, hits mostly inhibitors; 350,000 compounds, 0.28% hits; AID 485290; note: % is set by controls: 0 for no effect and ±100 for the full control effect; nearly all actives have a fitted effect of over 40% in size
Target sequence (Q9NUW8 whole entry, looked up): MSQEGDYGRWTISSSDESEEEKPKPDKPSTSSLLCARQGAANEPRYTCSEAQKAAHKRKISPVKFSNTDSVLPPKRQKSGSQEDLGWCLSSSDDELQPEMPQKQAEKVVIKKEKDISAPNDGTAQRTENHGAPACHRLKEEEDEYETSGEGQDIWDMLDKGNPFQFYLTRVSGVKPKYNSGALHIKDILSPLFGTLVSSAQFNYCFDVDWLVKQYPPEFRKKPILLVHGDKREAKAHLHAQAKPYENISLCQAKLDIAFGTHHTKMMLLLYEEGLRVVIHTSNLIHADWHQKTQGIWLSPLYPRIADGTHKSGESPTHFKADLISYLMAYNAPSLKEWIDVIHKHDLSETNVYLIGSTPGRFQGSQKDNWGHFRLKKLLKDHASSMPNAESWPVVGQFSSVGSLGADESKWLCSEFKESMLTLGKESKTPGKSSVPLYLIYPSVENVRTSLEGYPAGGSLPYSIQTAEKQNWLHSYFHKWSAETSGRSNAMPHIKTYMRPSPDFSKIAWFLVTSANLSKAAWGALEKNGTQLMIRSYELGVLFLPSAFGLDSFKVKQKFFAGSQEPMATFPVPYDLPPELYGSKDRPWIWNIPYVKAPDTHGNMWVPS
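Enzyme-compound mixtures sat 15 min at room temperature, followed by a 5 min reaction with 15 nM final substrate and 10 min with AlphaScreen beads. Recombinant human Tdp1 was used at 1 nM final.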
BAZ2B inh – BAZ2B (human) inhibition | Q9UIF8 | AlphaScreen BAZ2B-H3K14Ac peptide displacement | 360,000 compounds, 4.4% hits | AID 504333 | Potency, µM (top dose mostly 114 µM), for inactives: at the highest dose activity change, negative = inhibition, actives largely listed as inhibitors; note: % is set by controls: 0 for no effect and ±100 for the full control effect; nearly all actives have a fitted effect of over 60% in size
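Compounds, titrated to a top concentration of 110 uM, were incubated 30 min at room temperature with preformed BAZ2B/acetyl-K14 H3 peptide complex (50 nM each). Proximity signal was measured by AlphaScreen after 20 min with beads.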
Numbers without * were called inactive; ? = inconclusive; · = no result shown; ! = repeats disagree; [ ] = remark or other dose. This is a sample that favours compounds with a hit; in the whole collection about 12% have one here. Calls come from the whole dose curve; as a rule, active = well fitted curve in the direction sought with a large enough effect; inconclusive = small, poorly fitted or top-dose-only effect, or another doubt; inactive = no such curve, though single readings can be large; an effect the other way counts as inactive or inconclusive. Potency is the fitted concentration of half-maximal effect.

SMILES	HP1b binding inh	G9a block	JMJD2A Tudor inh	Sfp inh	TDP1 inh	BAZ2B inh
CN(c1ccc(C(=O)Nc2ccc3c(c2)n(C)c(=O)n3C)cc1)S(C)(=O)=O	-1.1%	4.7%	-6.6%	11.1%	·	?
COc1cccc(CCc2ccccc2OCC[C@@H]2C[C@@H](O)CN2C)c1	·	·	·	?	12.9%	·
CCOCCCn1c(=N)c(C(=O)NCc2cccnc2)cc2c(=O)n3cc(C)ccc3nc21	28.5%	-1.6%[59 µM]	-5.2%	·	·	-1.6%
O=C(Cc1ccccc1)N/N=C/c1cccc([N+](=O)[O-])c1	17.1%	4.3%	-6.4%	14.0%	6.5%	-20.8%
COc1ccc2[nH]c(C(=O)O)c(NS(=O)(=O)c3ccc(OC)c(OC)c3)c2c1	-1.9%	?	?	-13.4%	7.3%	?
COC(=O)[C@@H](NC(=O)O[C@@H]1C(=O)c2ccc(OC)cc2O[C@H]1c1ccc2c(c1)OCO2)C(C)C	·	·	·	-12.2%	11.8%	·
Cc1cc(NC(=S)N(CCN2CCCCC2)Cc2ccco2)ccc1Cl	4.4%	39.8µM*	-22.1%	-70.1%	6.1%	?
CCc1ccc(Nc2n[n+](-c3ccccc3)c(-c3cccc(C)c3)s2)cc1	11.4%	7.6%[2.33 µM]	79.4µM*	·	-11.0%	35.5µM*
COCCN(C(=O)COC(=O)COc1ccc2c(c1)CCC2)c1c(N)n(Cc2ccccc2)c(=O)[nH]c1=O	26.9%	4.1%[0.501 µM]	3.4%	·	·	-2.6%
CCC(C)N(C(=O)CSc1nc(C)c(C)c(C)c1C#N)C1CCS(=O)(=O)C1 (stereo unspecified)	2.7%	-26.6%[12.7 µM]	-4.3%	·	1.3%	27.8%
COc1cc(/C=C2\C(=N)N3N=C(N4CCOCC4)SC3=NC2=O)ccc1OC(=O)c1ccccc1	-15.1%	20µM*	?	-25.5%	·	50.1µM*
S=C1NCCN1CC1CCN(CC2CCCC2)CC1	15.0%	·	-5.0%	·	·	·
O=C(CC(=O)c1ccncc1)c1ccccc1	6.9%	·	31.6µM*	·	·	·
COc1ccc(S(=O)(=O)Nc2cc3c(C(C)=O)c(C)oc3c3ccccc23)cc1	-8.1%	-1.9%[12.7 µM]	-21.3%[57.1 µM]	44.7µM*	3.9%	?
CCOC(=O)c1nn(-c2ccccc2C)c(=O)c(C#N)c1C	21.3%	89.1µM*	-4.7%	0.4%	2.0%	5.9%
COc1cc2c(cc1OC)C1CCN3C(=O)CCC3N1CC2 (stereo unspecified)	5.9%	·	-9.0%	·	·	·
COc1ccc(-c2cnnc(N/N=C/c3ccc(C)o3)n2)cc1	-21.0%	22.3%	14.1µM*	23.4%	3.7%	-2.9%
CCSC[C@H](NC(=O)[C@H](C)NC(=O)[C@@H](N)Cc1ccc(O)cc1)C(=O)N[C@@H](CC(=O)O)C(=O)N[C@H](C(=O)N[C@@H](C)C(=O)N[C@H](C(=O)N[C@@H](CSCC)C(=O)N[C@H](C(=O)N[C@H](C(=O)N[C@@H](Cc1cnc[nH]1)C(=O)N[C@@H](CCCNC(=N)N)C(=O)N[C@@H](CC(C)C)C(=O)N[C@@H](C)C(=O)NCC(=O)N[C@@H](CC(C)C)C(=O)N[C@@H](CC(C)C)C(=O)N[C@@H](CO)C(=O)N[C@@H](CCCNC(=N)N)C(=O)N[C@@H](CO)C(=O)NCC(=O)NCC(=O)N[C@H](C(=O)N[C@H](C(=O)N[C@@H](CCCCN)C(=O)N[C@@H](CC(N)=O)C(=O)N[C@@H](CC(N)=O)C(=O)N[C@@H](Cc1ccccc1)C(=O)N[C@H](C(=O)N1CCC[C@H]1C(=O)N[C@H](C(=O)N[C@@H](CC(N)=O)C(=O)N[C@H](C(=O)NCC(=O)N[C@@H](CO)C(=O)N[C@@H](CCCCN)C(=O)N[C@@H](C)C(=O)N[C@@H](Cc1ccccc1)C(N)=O)C(C)C)[C@@H](C)O)C(C)C)C(C)C)C(C)C)[C@@H](C)O)C(C)C)[C@@H](C)O)[C@@H](C)O	·	·	·	9.8%	11.5%	·
Cc1ccc(NC(=O)[C@H](CC(C)C)NC(=O)[C@@H]2Cc3ccccc3CN2)cc1	14.7%	31.6µM*	-24.3%	17.0%	1.2%	?
COc1cccc(C(=O)N2CCC(C(=O)Nc3cccc(Cl)c3)CC2)c1	33.8%	4.9%[59 µM]	0.0%	·	·	-1.1%
O=C(CSc1nc2c([nH]c3ccccc32)c(=O)n1-c1ccc(F)cc1)NC1CCCCC1	23.7%[57 µM]	10.5%[59 µM]	-22.9%	·	2.2%	0.7%
CCOC(=O)C1=C(CS(=O)(=O)c2ccc(C)cc2)NC(=O)NC1c1ccc(C(C)C)cc1 (stereo unspecified)	32.8%	-4.5%[59 µM]	-20.2%	·	3.8%	-13.2%
Cc1ccc(S(=O)(=O)Nc2nc3ccc(S(C)(=O)=O)cc3s2)cc1	15.5%	?	-18.0%	8.1%	4.7%	-37.2%
CCN(CC)C(=O)Cn1cc(C(=O)C(=O)N2CC=C(c3ccccc3)CC2)c2ccccc21	36.5%	50.1µM*	-18.0%	1.4%	7.9%	-4.7%
O=C(CCCCn1c(=S)[nH]c2ccsc2c1=O)NCc1ccc2c(c1)OCO2	17.1%	10µM*	-33.1%	-13.6%	-8.1%	?
SMILES	HP1b binding inh	G9a block	JMJD2A Tudor inh	Sfp inh	TDP1 inh	BAZ2B inh
COc1cccc(C(=O)/C=C/c2ccc(N3CCCCC3)c([N+](=O)[O-])c2)c1	?	7.08µM*	39.8µM*	-1.0%	11.5%	10µM*
Cc1nc(C)c(-c2csc(Nc3ccc(F)cc3)n2)s1	?	20µM*	?	-30.5%	8.4%	?
O=C(NC1(C(F)(F)F)NC(=O)N(Cc2ccccc2)C1=O)c1cccnc1 (stereo unspecified)	25.5%	6.8%	-2.5%	6.8%	4.2%	?
O=C(Nc1ccc(CN2CCOCC2)cc1)c1ccco1	20.6%	-15.8%	-4.2%	7.2%	2.5%	-14.0%
CCOC(=O)C1CCCN(CC(=O)Nc2cc(C)cc(C)c2)C1 (stereo unspecified)	20.0%	50.1µM*	-11.3%	-2.1%	5.1%	-2.6%
COc1ccc(S(=O)(=O)N2CCCCCC2)cc1C(=O)N1CCN(c2ccc(F)cc2)CC1	14.9%	·	-25.2%	·	·	·
O=[N+]([O-])c1ccccc1Sc1nccn1Cc1ccccc1	0.1%	50.1µM*	?	11.2%	-0.6%	?
CN(C)CCCn1c(=O)n(Cc2ccco2)c(=O)c2c3c(sc21)CCCCC3	-9.2%	?	-33.1%	20µM*	1.2%	-36.2%
Cc1ccc(-c2nc(Nc3cccc(C)c3)sc2CC(=O)O)cc1	-9.2%	·	?	20µM*	·	-15.8%
Cc1ccc(-c2noc(C3CCCN(C(=O)c4ccccc4Br)C3)n2)o1 (stereo unspecified)	19.8%	25.1µM*	-13.7%	-19.8%	·	-18.2%
COc1ccc(S(=O)(=O)Nc2c(C(=O)O)[nH]c3ccccc23)c(OC)c1	8.5%	39.8µM*	?	13.5%	5.7%	?
O=C(Nc1c(F)cc(F)cc1Br)c1ccco1	18.2%	?	-8.2%	50.1µM*	3.2%	-7.6%
O=C(/C(=C/O)N=Nc1ccccc1)c1cccs1	44.7µM*	35.5µM*	-17.3%[11.4 µM]	-7.2%	8.8%	22.4µM*
O=C(O)CCc1ccc(-c2ccccc2)n1CC(=O)Nc1cccc(C(F)(F)F)c1	11.7%	44.7µM*	-29.8%	3.8%	·	?
Cc1ccc(C(=O)Nc2ccc(C(=O)OCc3cc(=O)n4ccsc4n3)cc2)cc1	62.1%	-0.2%[12.7 µM]	0.7%	·	22.4µM*	4.8%
Cn1ncc(N=Cc2ccccc2)c1C(N)=O	20.1%	-45.6%[12.7 µM]	1.6%	-1.9%	0.0%	-2.8%
Cc1ccc(N(Cc2ccco2)C(=O)c2ccc(N3CCCCC3)c([N+](=O)[O-])c2)cc1	?	?	17.8µM*	-15.6%	10.9%	?
Cc1ccc(Sc2ccc(/C=N/O)cc2[N+](=O)[O-])cc1	-45.0%	?	44.7µM*	-11.7%	11.2%	?
CCCc1nc2oc3cc(OC)ccc3c(=O)c2c(=O)n1Cc1ccco1	-11.4%	-19.6%[59 µM]	?	31.6µM*	·	?
Cc1ccc(NC(=O)CCn2cnc3ccccc3c2=O)cc1Cl	21.6%	-3.2%[59 µM]	2.8%	16.5%	-1.1%	-0.1%
COC(=O)c1ccc(C)c(NC(=O)CSc2nnc3ccccn23)c1	29.6%	7.8%[59 µM]	-16.4%	·	-0.1%	4.3%
CCN(CC)C(=O)CSc1nc2cc3c(cc2c(=O)n1Cc1ccc(OC)cc1)OCO3	18.0%	?	79.4µM*	13.1%	-2.5%	56.2µM*

Screening data deposited in PubChem BioAssay by National Center for Advancing Translational Sciences (NCATS).
